Most compounds without a hit are left out; they make up all but 19% or so of the library.
TDP1 cell noCPT – qHTS for Inhibitors of human tyrosyl-DNA phosphodiesterase 1 (TDP1): qHTS in cells in absence of CPT; 420,000 tested, 15% active; DT40 Tdp1-/- hTDP1 cells, no CPT, ATP luminescence, 48 h; Potency, µM (doses to about 46.2 µM), for the others: at the highest dose activity change, negative = growth inhibition, usual class: inhibitors; note: potency is the fitted concentration of half-maximal effect; nearly all actives have a fitted effect of over 55% in size
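Stably hTDP1-transfected Tdp1-null chicken DT40 cells were treated with library compounds minus camptothecin and grown for at least 48 hr at 37 °C, after which cellular ATP was quantified by luminescence.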
TDP1 cell CPT – DT40-hTDP1 cell growth loss with CPT | chicken DT40 Tdp1-/-;hTDP1 cells + 20 nM CPT, ATP luminescence, 48 h | Potency, µM (highest dose often 46.2 µM), without a hit: at the top dose activity change, negative = growth inhibition, most hits filed as inhibitors | 420,000 tested, 12% active; note: potency is the fitted concentration of half-maximal effect; nearly all actives have a fitted effect of over 55% in size
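Chicken DT40 Tdp1-/- cells complemented with human TDP1, 400 cells/well, exposed to compounds plus 20 nM camptothecin for at least 48 h at 37 C; viability read as ATP content by CellTiter-Glo luminescence.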
HT1080-NT tox – kills 2HG-producing HT-1080-NT fibrosarcoma cells; HT-1080-NT fibrosarcoma viability, CellTiter-Glo ATP luminescence, 48 h; Potency, µM (highest dose often 46.1 µM), inactives show at the top dose activity, negative = less viability, usual class: cytotoxic; 360,000 tested, 1.6% active; AID 686970;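 note: NT is the 2HG producing partner of a matched IDH1 knockdown line; potency is the fitted concentration of half-maximal effect; 0% = DMSO-treated cells and -100% = media-only wells without cells; nearly all actives have a fitted effect of over 55% in size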
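A 48-hour cytotoxicity screen used HT-1080-NT cells plated 2 hours before compound delivery. ATP-based CellTiter-Glo luminescence measured viability, normalized to DMSO and no-cell controls.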
IL-1B inflam inh – inhibitors of inflammasome signaling (IL-1 beta secretion); 360,000 tested, 4.7% active; THP-1 LPS/ATP IL-1B secretion, AlphaLISA, 16 h; active compounds read low; activity change, % at 57.5 µM; in the data active = activity change below about -50%; inconclusive = mostly about -30% to -49%
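Secreted IL-1B measured by AlphaLISA bead assay after 16 h compound exposure of THP-1 cells; compounds (final up to 57.5 uM) added 1 h before LPS (250 ng/mL) and ATP (1.25 mM) stimulation; lower signal means less secretion.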
HT1080 IDH1KD tx – kills HT-1080 cells with IDH1 knockdown. HT-1080 IDH1 knockdown viability, ATP luminescence, 48 h. Potency, µM (titrated, usually from 46.1 µM), for inactives: top-dose activity, negative = toxicity, usual class: cytotoxic. 360,000 tested, 2% active. AID 686971;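 note: potency is the fitted concentration of half-maximal effect; 0% = DMSO wells and -100% = cell-free medium wells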
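Knockdown cells (IDH1KD HT-1080) received compounds 2 h after plating at 750 cells/well and were kept 48 h at 37 °C in 5% FBS RPMI. A CellTiter-Glo luminescence read gave % activity for curve fitting.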
Numbers without * were called inactive; u = inconclusive; x = no result shown; [ ] = another dose, or the depositor's remark. Unless noted, calls come from the whole dose curve; as a rule, active = well fitted curve in the direction sought with a large enough effect; inconclusive = small, poorly fitted or top-dose-only effect, or another doubt; inactive = no such curve, though single readings can be large; an effect the other way counts as inactive or inconclusive. Unless noted, % is set by controls: 0 for no effect and ±100 for the full control effect.

SMILES | TDP1 cell noCPT | TDP1 cell CPT | HT1080-NT tox | IL-1B inflam inh | HT1080 IDH1KD tx
O=C(O)c1ccccc1C(=O)N1CCN(Cc2ccc3c(c2)OCO3)CC1 | 24% | 10% | 18% | 29 | 18%
Cc1noc(-c2ccc(N3CCCCC3)c([N+](=O)[O-])c2)n1 | -27% | u | x | x | x
COC(=O)c1nc2ccccn2c1F | 5% | 6% | 4% | 4 | 7%
Oc1ccc2ccccc2c1C=NNc1ccccn1 | 4.6µM* | 3.3µM* | u | 127 | u
COc1ccc(CCN2C(=O)CC(C(N)=O)SC2=Nc2ccccc2)cc1OC (stereo not drawn) | u | -10% | 0% | -3 | -3%
C=CCC[C@H](Cc1ccc(F)cc1)C(=O)OC[C@H](Cc1c[nH]c2ccccc12)NC(=O)[C@@H](CC=C)CC(=O)NCCO | u | u | -14% | -12 | -7%
O=C(CSc1nnc(-c2ccccc2)n1Cc1ccccc1)NNC(=O)c1ccccc1O | 26µM* | 16µM* | -7% | 10 | -20%
C=CCc1cc(Cl)ccc1OCCN1CC(C)OC(C)C1 (stereo not drawn) | 21µM* | u | -4% | 1 | -3%
C=CCOc1c(Br)cc(CNn2nnnc2N)cc1OC | 7.3µM* | -20% | -6% | 24 | 0%
CCCCNc1nc2c(c(=O)n(C)c(=O)n2C)n1CC(O)COc1ccccc1C (stereo not drawn) | 18µM* | 21µM* | x | x | x
CCOC(=O)C1CCCN(Cc2cn3c(-c4ccc(Br)cc4)nnc3s2)C1 (stereo not drawn) | 6.5µM* | 5.2µM* | x | x | x
CCOC(=O)CNC(=O)N(C)[C@H]1C[C@H]2c3[nH]c4ccccc4c3CCN2C(=O)[C@H]1[C@H](C)O | -15% | -5% | u | 14 | 24%
CCOc1ccc(CCNC(=O)C2CCCN(S(=O)(=O)N(C)c3ccc(F)cc3)C2)cc1 (stereo not drawn) | 21µM* | 21µM* | x | x | x
O=C(c1ccco1)N1CCN(Cc2cccc3ccccc23)CC1 | u | 8.2µM* | -25% | -24 | -25%
COc1ccc(CNC(=O)C(c2ccncc2)N(C(=O)Cc2cccs2)c2ccc(C)cc2)cc1 (stereo not drawn) | -25% | -29% | -6% | -3 | -10%
CCO[C@H]1c2c(ccc3ccc(=O)oc23)OC(C)(C)[C@@H]1O | -5% | -17% | -17% | 1 | 1%
Cn1c(SC2CCCCC2=O)nnc1-c1ccncc1 (stereo not drawn) | -17% | -19% | 9%[9.24 µM] | -12 | -18%
O=C1NC2(CCCCC2)C(=O)N1CC(=O)N(Cc1ccccc1)c1ccccc1 | -10% | -21% | -4% | -8 | 1%
Cc1ccc(S(=O)(=O)N(C)c2ccc3c(c2)C(=O)c2ccccc2-3)cc1 | u | 16µM* | 0% | 33 | 1%
Cc1ccc(NC(=O)c2cnn3c2NC(=C2CC2)C=C3C(F)F)cc1C | u | -1% | x | x | x
COc1cccc(C(=O)Cn2c(N3CCCCC3)nc3c2c(=O)n(C)c(=O)n3C)c1 | 18µM* | u | -1% | -8 | 8%
CCCNC(=O)C1(C)CCCN(C(=O)c2ccccc2OC(F)(F)F)C1 (stereo not drawn) | -17% | 11% | 29% | 6 | 11%
O=C(NCc1ccccc1Cl)C1CCCN(S(=O)(=O)c2cccc3nonc23)C1 (stereo not drawn) | -27% | 9% | -10% | 16 | -12%
Cc1cc(N(C)C)c(C)cc1/C=C/c1ccnc2ccccc12 | 0.56µM* | 0.79µM* | x | x | x
C#CCN(C[C@@H]1[C@@H](OC(=O)NCc2ccc(OC)c(OC)c2)[C@@H](OC(=O)NCc2ccc(OC)c(OC)c2)Cn2c(=O)ccc(=O)n21)S(=O)(=O)c1ccc(C)cc1 | 15µM* | 16µM* | 9.2µM* | -106* | 21µM*
SMILES | TDP1 cell noCPT | TDP1 cell CPT | HT1080-NT tox | IL-1B inflam inh | HT1080 IDH1KD tx
CC(C)c1ccc(-c2nnn(CC(=O)N3CCCCC3)n2)cc1 | -23% | -7% | 2% | -5 | 2%
CCN(CC)C(=O)C1=C(C)N(Cc2ccc(OC)cc2)C(=O)C(CC(=O)NCc2cccc3ccccc23)C1 (stereo not drawn) | 23µM* | u | -11% | -3 | -2%
CCOCCCNC(=S)N1CCCN(c2nc3cc(C)ccc3cc2C#N)CC1 | 3% | -9% | u | 12 | 7%
CCOC(=O)C1(CCc2ccccc2)CCN(Cc2ccc(C(=O)OC)cc2)CC1 | 16µM* | u | -2% | 0 | -10%
COC(=O)Nc1ccc(S(=O)(=O)N2CCC(C(=O)N(C)C3CCCCC3)CC2)cc1 | 26µM* | u | -9% | 2 | -6%
CCCCn1c(N)c(N(CC(C)C)C(=O)C2CCN(C(=O)c3ccc(F)cc3)CC2)c(=O)[nH]c1=O | 1% | -3% | 13% | 3 | 2%
Cc1ccc(Cn2ccc(NC(=O)c3noc4c3CCc3ccccc3-4)n2)cc1 | -7% | -1% | u | -18 | 15%
Cc1ccc(-c2cc(C(=O)N/N=C/C=C/c3ccccc3)n[nH]2)s1 | u | 16µM* | u | -7 | -25%
O=C(OCc1cn([C@H]2CN(C(=O)c3cccs3)[C@@H](c3ccc(Cl)cc3)C[C@@H]2O)nn1)c1ccccc1 | u | 23µM* | -1% | 45 | u
C=C(c1ccccc1)c1ccc(N(C)C)cc1 | -37% | -22% | 1% | -10 | -4%
CC1=NN(C(=O)c2ccc(Cn3nc(C)c(Br)c3C)cc2)C(O)(C(F)(F)F)C1 (stereo not drawn) | 0.58µM* | 0.82µM* | -3% | 65 | -6%
Cc1cc(C(=O)N/N=C/C=C/c2ccccc2)n[nH]1 | -9% | -5% | 29% | -23 | u
CCOc1ccc(-c2nnc3ccc(SCC(=O)Nc4nc5ccc(C)cc5s4)nn23)cc1 | 26µM* | u | -1% | 33 | 9%
O=c1c2ccccc2nc(/C=C/c2cc(Br)ccc2O)n1CCCO | 16µM* | u | u | -101* | u
COc1cc(C(=O)NC(=S)Nc2ccc3c(c2)C(=O)N(C)C3=O)cc(OC)c1OC | 3.7µM* | -4% | 4% | 6 | -2%
O=C(NCCS(=O)(=O)N1CCN(c2ccccc2F)CC1)c1ccc(Cl)cc1 | -21% | -2% | 0% | -1 | 2%
Cc1c(NC(=O)COC(=O)c2cc3c4ccccc4n(C)c3s2)c(=O)n(-c2ccccc2)n1C | -30% | -14% | -12% | -55* | -1%
O=C(NCC1CC1)Nc1ccc(Cl)cc1 | u | -15% | -8% | -5 | 4%
CN1CCN(Cc2cc(Cl)c3cccnc3c2OC(=O)c2cccs2)CC1 | 4.6µM* | 4.6µM* | -5% | 3 | -11%
COc1ccc(N2CCN(CCCn3ccc(NC(=O)OCc4ccccc4)nc3=O)CC2)cc1 | 12µM* | 23µM* | 0% | -14 | -4%
COCCNC(=O)C1CCCN(Cc2cccc(Cl)c2)CC1 (stereo not drawn) | -14% | -23% | 20% | 16 | 0%
Cc1cccc(NC(=O)COC(=O)c2nn(-c3ccccc3C(F)(F)F)cc2O)c1C | -26% | u | 0% | 16 | -1%
O=C(O)C1C2C=CC(C2)C1C(=O)NCc1ccc2c(c1)OCO2 (stereo not drawn) | -3% | -13% | -2% | 0 | 4%
N#CC1=C(N)C2=CCCC[C@H]2[C@H](c2ccc(Br)cc2)C1(C#N)C#N | u | u | -4% | -95* | -5%
O=C(Nc1ccc(F)cc1)Nc1csc2ccccc12 | 23µM* | 23µM* | u | x | u
Cc1cscc1NC(=O)/C=C/C(=O)O | -6% | 4% | 11% | x | 19%
CCOc1ccc(NC(=O)CCn2cnc3onc(-c4ccc(F)cc4)c3c2=O)cc1 | -20% | -18% | x | x | x

Screening results (PubChem BioAssay)
